Source: PubChem (several laboratories)
The list is not random: actives were taken first. Their share in the collection is about 2.6%.
EWS-Fli inh: inhibitors of EWS/Fli oncoprotein transcriptional activity; inhibition, % at 12.6 µM; hit rate 0.67% among 350,000; A673 NR0B1-luciferase reporter, viability-normalised;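 active means mean inhibition of at least 50% after viability correction, with every replicate also passing that limit; inconclusive means mean reaches 50% but only one of two replicates passes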;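 further: firefly luciferase signal divided by Alamar Blue viability fluorescence both relative to DMSO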
LGR2 antag: Drosophila LGR2 receptor signaling inhibition. HEK293 LGR2, CRE-luciferase, bursicon-stimulated, 4 h. inhibition, % at 9.99 µM. hit rate 0.35% among 380,000. AID 720647;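 active means drop in luminescence signal, shown as inhibition above about 50% in the replicate tests, limit read from the data, passing the limit was not always enough; inconclusive means probably only some replicates passing the limit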;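 further: agonist challenge used bursicon conditioned medium at about half maximal strength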
TWEAK-Fn14 inh: blocks TWEAK-Fn14 interaction in a reporter cell assay; TWEAK-stimulated Fn14 reporter cells, luciferase luminescence, 8 h; inhibition, % at 10 µM; hit rate 2% among 360,000; AID 1159606; in the data active means inhibition above about 50%
TROY NFkB inh: inhibitors of TROY-dependent NF-kB signaling; Q293 LMP1-TROYcd NF-kB luciferase reporter, 4 h; hit rate 0.98% among 360,000; inhibition, % at 10 µM;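 active means compounds whose plate-normalised and pattern-corrected inhibition of the luciferase reporter signal at the single screening dose is 50% or more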
EBV LMP1 NFkB: Epstein-Barr LMP1 NF-kappaB reporter inhibition. LMP1-induced NF-kappaB luciferase reporter cells, luminescence. inhibition, % at 12.5 µM. hit rate 0.69% among 350,000; in the data active means inhibition above about 41%; inconclusive means no clear call, values can overlap the other calls;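 further: 0% = neutral control wells and 100% = reference inhibitor control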
Numbers without * were called inactive; u = inconclusive; x = not tested or not shown.

SMILES	EWS-Fli inh	LGR2 antag	TWEAK-Fn14 inh	TROY NFkB inh	EBV LMP1 NFkB
O=C(Nc1nccs1)c1ccc(Br)c(S(=O)(=O)N2CCCC2)c1	x	7.5	96.7*	4.1	-2.3
CCOC(=O)CN(C(=O)CSc1nnc(-c2ccncc2)n1CCCOC)c1ccccc1	x	x	-10.0	57.6*	0.6
CCOC(=O)c1c(NC(=O)c2nn(CC)cc2Br)sc2c1CCCCC2	x	x	-13.3	-18.4	25.2
COc1ccc(NC(=O)Nc2ccc3c(c2)CC(=O)N([C@@H](C)CO)C[C@H](C)[C@@H](CN(C)C)O3)cc1	-6.7	-5.1	x	x	x
COCC(=O)N(C)C[C@@H]1Oc2cc(C3=CCCCC3)ccc2S(=O)(=O)N([C@H](C)CO)C[C@H]1C	-0.4	14.6	x	x	x
COCC(=O)N(C)C[C@H]1Oc2ncc(-c3ccccc3OC)cc2C(=O)N([C@@H](C)CO)C[C@@H]1C	-11.2	-7.4	x	x	x
CCN1CCCC(OC(=O)C(c2ccccc2)c2ccccc2)C1 (configuration not stated)	1.5	x	-16.4	0.9	-12.7
Cc1ccsc1/C=C1\SC(N)=NC1=O	x	x	-34.3	-55.5	50.0*
Cc1ccc(N=c2c([N+](=O)[O-])nn(-c3ccc4c(c3)OCCO4)n2O)cc1F	38.9	34.7	99.8*	90.6*	48.8*
CCCn1c(=O)c(C(=O)Nc2ncccc2O)c(O)c2ccccc21	8.4	24.0	87.0*	42.8	12.1
CCOC(=O)c1sc(NC(=O)c2ccc3ncsc3c2)nc1C	87.1*	-28.0	-28.8	-61.6	-22.2
COc1ccc(N=N/C(=C\O)C(=O)c2cccs2)cc1	-23.5	-24.7	68.9*	9.2	12.8
Cc1ccc(S(=O)(=O)N[C@@H](Cc2ccccc2)C(=O)CCl)cc1	19.4	x	65.8*	4.9	1.3
O=C(NC12CCC(O)C(SC1)/C2=N/O)c1ccccc1 (configuration not stated)	x	x	83.0*	-8.2	-2.6
CCc1nnc(NC(=O)c2ccc(OC)cc2OC)s1	x	x	74.1*	22.3	15.7
COc1ccc(OCC(=O)N2c3ccccc3CCc3ccccc32)cc1	x	5.2	-5.9	3.7	4.0
CCC(C)NC(=O)c1c(N)n(/N=C/c2cccnc2)c2nc3ccccc3nc12 (configuration not stated)	x	x	51.2*	-15.2	-2.5
C[C@H](CO)N1C[C@H](C)[C@@H](CN(C)S(C)(=O)=O)Oc2ccc(NC(=O)C3CCCCC3)cc2CC1=O	-5.3	3.0	x	x	x
C[C@@H]1CN([C@@H](C)CO)C(=O)c2cc(NC(=O)Nc3ccc(C(F)(F)F)cc3)ccc2O[C@@H]1CN(C)S(C)(=O)=O	8.0	-4.6	x	x	x
COc1cc(CN2CC3(CN(S(=O)(=O)c4cn(C)cn4)C3)c3c(n(C)c4cc(OC)ccc34)[C@@H]2CO)cc(OC)c1	10.3	7.9	x	x	x
O=[N+]([O-])c1cccc(-c2csc(N/N=C/c3cccc(O)c3)n2)c1	-40.5	17.3	58.1*	51.3*	6.0
Cc1cc(C)n(-c2ccc(C(=O)Nc3nc4ccccc4s3)cc2)n1	x	x	10.4	-18.5	-20.3
COc1ccc(C(=O)Nc2cc(C)nn2-c2nc3ccccc3[nH]2)c(OC)c1	-1.4	-0.3	-1.7	13.0	-11.4
Cc1ccc(-c2ccc(CCC(=O)O)n2NC(=O)c2ccco2)cc1	x	x	77.0*	x	3.9
COc1cc(/C=C2\SC(=S)N(N3CCOCC3)C2=O)ccc1O	9.7	-14.1	-35.0	54.0*	-5.3
SMILES	EWS-Fli inh	LGR2 antag	TWEAK-Fn14 inh	TROY NFkB inh	EBV LMP1 NFkB
COc1ccc(-c2nc(NC(=O)c3ccc(OCC(=O)N4CCOCC4)c(OC)c3)sc2C)cc1	6.4	36.7	57.8*	26.7	13.6
CNC[C@H]1Oc2cc(C#Cc3ccncc3)ccc2S(=O)(=O)N([C@H](C)CO)C[C@@H]1C	-23.2	-5.8	x	x	x
Cc1ccc(/C=N/Nc2ccc(C(=O)O)cc2)s1	66.8*	89.8*	11.4	-9.3	69.7*
COc1ccc2cc3cc(C(=O)N4CCCCCC4)oc3nc2c1	x	x	54.2*	27.3	-0.9
c1ccc(CCNc2nc(-c3ccccn3)nc3ccccc23)cc1	8.4	29.4	10.8	6.9	46.2*
COc1ccc(C(c2sc3nc(C)nn3c2O)N2CCC(C(N)=O)CC2)cc1OC (configuration not stated)	-1.1	0.1	3.8	13.6	71.8*
